From PubChem BioAssay (NCI)
About 83,000 compounds went through this panel and 20% of them were active in at least one assay; those are over-represented in the sample as a whole.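 Note: values are percent growth. 100 is the growth of untreated cells, values between 100 and 0 indicate rising inhibition; between -100 and 0 indicates cell death.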 Active and inactive are the calls of the source. How the source made its calls: active means growth percent below 10; inactive means the rest.

Key:
Experiment in all cases: NCI-60 one-dose screen, 48 h (100 = growth as untreated, 0 = no growth, -100 = all killed)
Details in all cases: 10 µM unless noted
[1] = tested on: SR leukemia
[2] = tested on: RPMI-8226 leukemia
[3] = tested on: OVCAR-8 ovarian
[4] = tested on: OVCAR-5 ovarian
[5] = tested on: OVCAR-4 ovarian
[6] = tested on: SK-OV-3 ovarian
[7] = tested on: IGROV1 ovarian
[8] = tested on: OVCAR-3 ovarian
[9] = tested on: HS 578T breast
[10] = tested on: NCI/ADR-RES ovarian

Measured: growth

O=CCCCOCc1ccccc1
inactive: [1] 96% | [2] 100% | [3] 103% | [4] 101% | [5] 98.6% | [6] 99.9% | [7] 101% | [8] 110% | [9] 92.9% | [10] 97.4%

Cc1nc([P+](c2ccccc2)(c2ccccc2)c2ccccc2)c(N2CCCCC2)o1
active: [2] -13.5%
inactive: [1] 20.3% | [3] 20.3% | [4] 54.1% | [5] 19.8% | [6] 20.6% | [7] 32.8% | [8] 19.5% | [9] 27.9% | [10] 107%

O=c1cc(CP(=O)(O)O)c2cc(O)c(-c3ccccc3)cc2o1
inactive: [1] 95.2% | [2] 99.2% | [3] 101% | [4] 101% | [5] 98.5% | [6] 102% | [7] 104% | [8] 108% | [9] 101% | [10] 102%

Cc1nc2ccccc2c(/C=C/c2ccc(F)cc2)c1C(=O)/C=C/c1ccccc1
inactive: [5] 36.4% | [6] 56% | [7] 13.6% | [9] 22.4%
active: [1] 8.92% | [2] 1.46% | [3] 2.09% | [4] -22% | [8] -15.4% | [10] 2.57%

C[C@H]1[C@H](C)CC[C@]2(C(=O)NCCNCCN)CC[C@]3(C)C(=CC[C@@H]4[C@@]5(C)CCC(=O)C(C)(C)[C@@H]5CC[C@]43C)[C@H]12
active: [1] -38.7% | [2] -16.3% | [8] 9.12%
inactive: [3] 33.6% | [4] 94.1% | [5] 77.4% | [6] 87.4% | [7] 52.7% | [9] 72.5% | [10] 88.2%

C=CC(=O)Nc1cccc(Oc2nccc(Nc3nnc(-c4ccc(Br)cc4)s3)n2)c1
inactive: [1] 89.3% | [2] 87.4% | [3] 98.5% | [4] 95.4% | [5] 86.4% | [6] 91% | [7] 101% | [8] 102% | [9] 93.4% | [10] 99.8%

CC(=O)c1c(Nc2cccc(F)c2)[nH]c2c(Cl)cc(Cl)c(Cl)c2c1=O
active: [2] -8.11% | [3] 7.74% | [6] 1.25% | [9] 4.68% | [10] 3.89%
inactive: [1] 14.8% | [4] 15.3% | [5] 13.5% | [7] 17.9% | [8] 14.8%

Cc1cc(Cl)nc(N2CCN(CCNc3ccnc4cc(Cl)ccc34)CC2)n1
inactive: [2] 13.5% | [3] 61.5% | [4] 66.6% | [5] 40.1% | [6] 56.9% | [7] 61% | [8] 60.7% | [9] 76.8% | [10] 45.2%
active: [1] -7.81%

Cc1ccc(C)c2c1sc1nc(N3CCOCC3)c(C#N)c(=O)n12
inactive: [1] 63.5% | [2] 76.5% | [3] 110% | [4] 95.8% | [5] 76.8% | [6] 99.4% | [7] 55.9% | [8] 89.9% | [9] 76.4% | [10] 92.2%

CCN(CC)CCn1c2ccc(OC)cc2c2sc3cc(O)ccc3c(=O)c21
inactive: [2] 21.2% | [3] 30.7% | [4] 91% | [5] 50.7% | [6] 52.3% | [7] 26.3% | [8] 38.3% | [9] 60% | [10] 27.6%
active: [1] 2.99%

Cc1cccc(NC(=O)Cn2cc(CN3CCN(c4ccnc5cc(Cl)ccc45)CC3)nn2)c1
inactive: [1] 78% | [2] 63.7% | [3] 92.7% | [4] 96.8% | [5] 78.1% | [6] 76.6% | [7] 89.1% | [8] 91.1% | [9] 85.1% | [10] 91.3%

CCC(C)(C)c1ccc(Nc2ccc(Nc3ccc(C(C)(C)CC)cc3)cc2)cc1
inactive: [1] 87.7% | [2] 76.8% | [3] 87.7% | [4] 93.8% | [5] 89.2% | [6] 89.7% | [7] 95.3% | [8] 89.9% | [9] 88.9% | [10] 91.7%

CCOC(=O)C(CCN(C)C)c1ccccc1 (stereo not given)
inactive: [1] 97.8% | [2] 98.2% | [3] 111% | [4] 88.7% | [5] 100% | [6] 104% | [7] 104% | [8] 96.4% | [9] 98% | [10] 103%

CC(C)(C)c1ccc(S(=O)(=O)Oc2ccc(-c3sc4cc(OS(=O)(=O)c5ccc(C(C)(C)C)cc5)ccc4c3C(=O)c3ccc(OCCN4CCCCC4)cc3)cc2)cc1
inactive: [1] 104% | [2] 93.6% | [3] 115% | [4] 99.4% | [5] 97.1% | [6] 88.8% | [7] 101% | [8] 102% | [9] 104% | [10] 97.9%
